Results: PubChem BioAssay AID602332 (National Center for Advancing Translational Sciences (NCATS), 2012)
Where “and” joins values, the source holds several entries; their conditions need not be identical. Equal entries are not always repeated. About 75 (0.02%) of roughly 420,000 compounds were called active. This is one part of a sample in which actives are shown more often than they occur. Calls follow the shape of the dose curve; as a rule, active = well fitted activation curve with a large enough effect; inconclusive = small, poorly fitted or top-dose-only effect; inactive = no such curve, though single readings can be large or run the other way.

assay: qHTS for Inducers of the Endoplasmic Reticulum Stress Response (ERSR) in Human Glioma: qHTS; conditions: U87-MG GRP78 promoter luciferase reporter, 16 h; activation: stronger effect = higher value; also: nearly all actives have a fitted effect of over 35% in size; as to activation: % of control where 0% means no effect
From the text: Primary protein unfolding takes place for many diseases, including diabetes and hypoxia, , and triggers a reaction in the cells called ER stress response (ERSR). ). ERSR is designed as a repair mechanism, but ultimately leads to cell death via apoptosis if conditions triggering protein unfolding persist (1). The molecular clue to ERSR activation is the enhancement of the expression of key molecular chaperones, including the glucose regulated protein (GRP) 78. GRP78 is the main sensor for protein folding and the main actuator of the ERSR.
In a collaboration between the Southern Research Institute and the NIH Chemical Genomics Center, a cell based screen was developed that reliably uses GRP78 as a sensor to identify small molecules as inducers of ERSR. In resting conditions, GRP78 binds proteins and acts as a natural repressor. Once unfolded proteins are present in the ER, GRP78 releases some of the repressors and binds to the unfolded proteins. The release of the repressors executes the ERSR program. Using a human glioma cell line in a miniaturized, luminescent format, a high-throughput screen was developed to identify actuators of the ERSR.
(1) Soboloff, J. and S. A. Berger (2002). "Sustained ER Ca2+ depletion suppresses protein synthesis and induces activation-enhanced cell death in mast cells." J Biol Chem 277(16): 13812-20.
NIH Chemical Genomics Center [NCGC]
NIH Molecular Libraries Probe Centers Network [MLPCN]
Assay Submitter (PI): Maurizio Grimaldi, Southern Research Institute
Stable transfected human glioma cell line, U87-MG, are dispensed at density 1000 cells/well into Greiner white solid bottom 1536-well assay plates. Compounds are transferred via Kalypsys pin tool equipped with 1536-pin array (10nl slotted pins, V&P Scientific, San Diego, CA). The assay plates will be incubated for 16 hours and developed by adding appropriate quantities of the Promega Bright Glo reagent. The plates will be incubated at room temperature for 10 minutes prior to being transferred into a ViewLux high-throughput CCD imager (PerkinElmer), wherein end-point measurements of luminescence are acquired.
Potency is read from the fitted curve at half-maximal effect.

Potency, active:
O=C(c1ccncc1)N1CCC2(CCCN(C(c3ccccc3)c3ccccc3)C2)CC1 35.5 µM
CCOc1ccc(S(=O)(=O)Nc2cccc(C(=O)NCC3(N4CCCCC4)CCCCC3)c2)cc1 15.8 µM
COc1c(O)cc2oc(-c3ccc(O)c(O)c3)cc(=O)c2c1O 20 µM

activation, inactive:
CCOC(=O)[C@]1(C(/C=C/c2ccco2)NC(=O)OC)CCCC1=O (stereo not given in full) -4.35%
CC(C)C(=O)NC(C)c1nnc2n1CCN(Cc1cccc3ncccc13)CC2 (stereo not given) -2.92%
Cc1cc(C)cc(CN2CCc3nnc(C(NS(C)(=O)=O)C(C)C)n3CC2)c1 (stereo not given) -4.09%
Cc1c(S(=O)(=O)O)oc2c1C(=O)C(=O)c1c-2ccc2c1CCCC2(C)C -3.94%
Cc1cccc(CNc2ccnc(-c3cccnc3)n2)c1 6.2%
CN(C)C(=O)[C@@H]1C[C@@H](Sc2nc3ccccc3[nH]2)CN1Cc1ccc(Cl)cc1 -3.23%
Cc1ccc(Cn2cnc3c(cnn3C(C)(C)C)c2=O)c(F)c1 -6.82%
CO[C@@H]1COC(=O)[C@H](Cc2ccccc2)NC(=O)C/C=C\[C@@H](C)[C@H](OC)COC(=O)[C@@H](C)NC(=O)C/C=C\[C@H]1C -5.06% and -3.17%
CCS(=O)(=O)Nc1cc(C(=O)N2C[C@@H](C)O[C@@H](C)C2)c2c(c1)nc(-c1ccccc1)n2C -5.69%
COc1ccccc1-c1nc(NCc2cccs2)c2ccccc2n1 -5.15%
CC(C)[C@@H](OCc1ccccc1)[C@H](C)/C=N\OC[C@@H](C)[C@H](OCc1ccccc1)C(C)C -2.4%
CCCNC(=O)OC[C@@H]1O[C@H](c2ccccc2)C=C[C@@H]1Oc1ccc(OC)cc1 -2.78%
Cc1cnc(C(=O)N2CCOc3ccc(CN4CCCC(C(=O)c5cccnc5)C4)cc3C2)[nH]1 (stereo not given) -3.36%
CO[C@@]12[C@@H](COC(N)=O)C3=C(C(=O)C(C)=C(N)C3=O)N1C[C@@H]1N[C@@H]12 -2.04%
CN1CC(O)c2cc(N=NC(N)=O)c(O)cc21 (stereo not given) 4.72%
COc1ccc(CN(C)CCn2cc(C(=O)N3CCSCC3)nn2)cc1C -2.77%
O=C1OCCC=C1[C@@H](O)CCc1ccccc1 3.05%
COc1cc([C@@H]2c3cc4c(cc3[C@@H](O[C@@H]3O[C@@H]5CO[C@@H](C)O[C@H]5[C@H](O)[C@H]3O)[C@H]3COC(=O)[C@H]23)OCO4)cc(OC)c1OP(=O)(O)O -3.95%
Cc1ncc2c(c1CNS(=O)(=O)N(C)C)CCN(C(=O)c1ccccc1F)C2 -3.66%
CC(C)(C)c1ccc(C(=O)C[N+]2(C)CCCc3ccccc32)cc1 (stereo not given) -4.17%
CC(O)(COc1ccccc1)c1ccc2c(c1)CN(Cc1cn[nH]c1-c1ccc(F)cc1)CCO2 (stereo not given) -3.22%
C[C@@H]1O[C@@H](OC[C@H]2O[C@@H](Oc3cc(O)c4c(c3)O[C@H](c3ccc(O)c(O)c3)CC4=O)[C@H](O)[C@@H](O)[C@@H]2O)[C@H](O)[C@H](O)[C@H]1O -3.44%
CC(C)c1cc(C(=O)N2CCOc3ccc(CN4CCC(Oc5cccnc5)CC4)cc3C2)n[nH]1 -4.01%
COc1cc(C)c(CN2CCc3nnc(C(C)NC(=O)c4cccnc4)n3CC2)cc1C (stereo not given) -0.402%
FC(F)(F)c1cccc(-c2cn[nH]c2C2CCCN(Cc3cccn3-c3ccccn3)C2)c1 (stereo not given) -5.05%
COc1ccccc1C(=O)N[C@@H]1c2ccccc2C2(CCN(Cc3nc(C(C)C)cs3)CC2)[C@H]1O -7.22%
COc1ccc(/C=C/NC(=O)c2ccc(OC)cc2)cc1 -1.95%
C(=Nc1ccc(/C=C/c2ccnc3ccccc23)cc1)Nc1ccc(/C=C/c2ccnc3ccccc23)cc1 -10.1%
Cc1ccc2c(C)nc(N3CCCC(C(=O)NC(C)(C)CO)C3)nc2c1 (stereo not given) -2.4%
CC(=O)OCC1OC(C#CCCCc2ccccc2)C=CC1OC(C)=O (stereo not given) -2.84% and 1.87%
Cc1[nH]c2c(C(=O)NCC3Cc4cccc(-c5cccnc5)c4O3)cccc2c1C (stereo not given) -3.83%
COCCN1CCN(C(=O)c2sc3ncnc(NCC4CCCO4)c3c2C)CC1 (stereo not given) -1.15%
Cn1nccc1C(=O)NCC1CCC2(CCN(Cc3c(O)ccc4ccccc34)CC2)O1 (stereo not given) -1.48%
COc1cc(=O)n2c(c1C(=O)NC(C)c1ccco1)CCN(C(=O)c1cn3ccc(C)cc3n1)CC2 (stereo not given) -2.08%
CC1(C)[C@H](O[C@H]2O[C@H](C(=O)O)[C@@H](O)[C@H](O)[C@H]2O[C@@H]2O[C@H](C(=O)O)[C@@H](O)[C@H](O)[C@H]2O)CC[C@@]2(C)[C@H]1CC[C@]1(C)[C@H]2C(=O)C=C2[C@H]3C[C@@](C)(C(=O)O)CC[C@]3(C)CC[C@]21C -2.51%
COc1ccccc1C1CN(CCNC(=O)C2=CCCC2)Cc2ccccc2O1 (stereo not given) -2%
OCC1CCCN(c2nc3cc4c(cc3cc2CNCc2cccs2)OCO4)C1 (stereo not given) -3.02%
CCC1(C2CCN(Cc3cccnc3)CC2)NC(=O)N(CC2COc3ccccc3O2)C1=O (stereo not given) -3.69%
CCc1noc(C)c1C(=O)NCCN1Cc2cc(OC)ccc2OC(CC)C1 (stereo not given) -4.48%
COc1ccc(C)cc1N1C(=O)[C@@H]2C[C@H]1CN2Cc1cccc(OC)c1O -3.49%
COC(=O)C1CCCCN1Cc1ccc2c(c1)CN(Cc1cc(OC)c3c(c1)OCO3)CCO2 (stereo not given) 0.195%
CCOC(OCC)OCC 3.31%
